Compound activity as filed in PubChem.
Shown are actives, neighbours in structure and some others; about 6.5% of the full set was active somewhere.
FMDV inh – High Throughput Screening for Foot and Mouth Disease Virus Antivirals. FMDV antiviral cell-based qHTS. Potency, µM (doses to about 57.9 µM), without a hit: top-dose activity change, negative = inhibition, usual class: inhibitors. hit rate 1.2% among 410,000. AID 1159524, 2015; calls by dose curve; tested in HEK293T cells; note: read-out not given here; potency is the fitted concentration of half-maximal effect; nearly all actives have a fitted effect of over 45% in size
Marburg entry inh – qHTS for inhibitors of binding or entry into cells for Marburg Virus. hit rate 1.8% among 300,000. Potency, µM (doses to about 37.8 µM), for inactives: at the top dose activity change, negative = inhibition, usual class: inhibitors. Marburg virus pseudotyped entry inhibition, cell reporter. AID 540276, 2011; calls by dose curve; tested in HEK293 cells; note: potency is the fitted concentration of half-maximal effect
HCMV inh – qHTS Assay for inhibitors of the human cytomegalovirus (HCMV); HFF cells, HCMV-luciferase reporter, 72 h; hits give low values; activity change, negative = inhibition, % at 57.5 µM; hit rate 4.5% among 410,000; AID 1259415, 2018; in the data active = activity change below about -60%; inconclusive = no clear call, values can overlap the other calls; inactive = above about -39%
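HFF cells seeded 16 h at 37C, treated with compounds, infected with luciferase-reporter HCMV at MOI 1 PFU/cell; luciferase read at 72 h post infection, normalized to buffer-only and Salinomycin controls.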
VACV Venus inh – qHTS for Stage-Specific Inhibitors of Vaccinia Orthopoxvirus: Venus Reporter Primary qHTS. Potency, µM (top dose mostly 36.5 µM), without a hit: top-dose activity change, negative = inhibition, hits mostly inhibitors. Vaccinia virus Venus reporter expression, fluorescence. hit rate 0.46% among 330,000. AID 720580, 2013; calls by dose curve; tested in A549 cells; note: potency is the fitted concentration of half-maximal effect; nearly all actives have a fitted effect of over 30% in size
Vaccinia mCherry – qHTS for Stage-Specific Inhibitors of Vaccinia Orthopoxvirus: mCherry Reporter Primary qHTS; Vaccinia virus mCherry reporter infection, fluorescence; Potency, µM (titrated, usually from 36.5 µM), without a hit: top-dose activity change, negative = inhibition, usual class: inhibitors; hit rate 0.63% among 310,000; calls by dose curve; tested in A549 cells; note: potency is the fitted concentration of half-maximal effect; nearly all actives have a fitted effect of over 35% in size
LASV entry inh – qHTS for Inhibitors of binding or entry into cells for Lassa Virus; Lassa virus pseudotype entry inhibition, cell reporter; Potency, µM (doses to about 37.9 µM), for the others: at the highest dose activity change, negative = inhibition, usual class: inhibitors; hit rate 1.2% among 300,000; calls by dose curve; tested in HEK293 cells; note: potency is the fitted concentration of half-maximal effect; nearly all actives have a fitted effect of over 50% in size
An asterisk follows results filed as active; i = inactive; ? = inconclusive; . = no result given; [ ] = another dose, or the depositor's remark. % is set by controls: 0 for no effect and ±100 for the full control effect.

SMILES	FMDV inh	Marburg entry inh	HCMV inh	VACV Venus inh	Vaccinia mCherry	LASV entry inh
CCC(=O)N1CCN(c2ccc(NC(=O)COc3ccccc3Cl)cc2)CC1	32µM*	?	?	.	.	?
CCOc1ccc(NS(=O)(=O)c2ccc(C(=O)N3CCCC(C)C3)cc2)cc1 (stereo unspecified)	0%	?	-63*	-9%	-28%	?
Cc1ccccc1NC(=O)c1ccc(F)c(S(=O)(=O)N2CCc3ccccc3C2)c1	-25%	.	10	-15%	-12%	?
O=C(Nc1ccc2oc(-c3cccc4c(Br)cccc34)nc2c1)c1ccc(F)cc1	-17%	.	-3	14%	3%	10%[46.1 µM]
O=C(CNc1ccc(Br)cc1)Nc1ccc(S(=O)(=O)N2CCCC2)cc1	-26%	?	34	-15%	?	-18%
CC1CCC(C(=O)C2C(=O)C3=C(CCCC3)C2=O)CC1 (stereo unspecified)	.	-15%	.	.	.	.
Cc1ccc(C(=O)CCC(=O)Nc2ccc(Cl)c(S(=O)(=O)Nc3cccc(Cl)c3)c2)cc1	28%	-13%	0	-20%	-7%	?
FC(F)(F)c1cccc(-c2nc3c(NCCc4ccccn4)nccc3[nH]2)c1	.	.	-3	.	.	.
CCCCC1(CO)C(=O)N(c2ccccc2)N(c2ccccc2)C1=O	-19%	?	-11	-10%	i	-21%[46.1 µM]
Cc1ccc2nsnc2c1NC(=O)COc1ccccc1	-8%	2%[46.1 µM]	27	-7%	i	-17%[46.1 µM]
CCOc1ccc(S(=O)(=O)Nc2cccc(C(=O)N3CCN(c4ccccn4)CC3)c2)cc1	-27%	.	-62*	-22%	?	.
COc1cccc([C@@H]2Oc3ccc(Br)cc3C[C@H]2OC(=O)Nc2cc(OC)c(OC)c(OC)c2)c1	.	-5%[14.2 µM]	.	.	.	.
COc1cccc(CNC(=O)c2ccc(C)c(S(=O)(=O)N3CCCCC3)c2)c1	?	?	-22	-25%	?	?
CCN(CC)CCCNC(=O)c1cc2c(-c3ccc(Cl)cc3)nn(C)c2s1	-6%	.	.	?	-14%	.
CCN1CCCC1CNC(=O)c1cc(NC(C)=O)c(N(C)C)cc1OC (stereo unspecified)	20%	-21%	-68*	.	.	7%
CC1(C(=O)NCc2cccc(C(F)(F)F)c2)CCN1Cc1ccc2ccccc2c1 (stereo unspecified)	0%	.	-72*	-9%	i	.
NC(=O)CC(NC(=O)c1ccccc1)c1ccc(NC2CCCCCCC2)c([N+](=O)[O-])c1 (stereo unspecified)	?	.	-99*	-23%	-21%	.
COCCN=c1scc(-c2cccs2)n1/N=C/c1ccc(O)c(O)c1O	1%	.	-38	?	11µM*	.
c1ccc(-c2cc(-c3nnc4n3N=C(c3ccc5ccccc5c3)CS4)[nH]n2)cc1	?	?	-96*	?	?	-67%[14.3 µM]
Cn1nnnc1SCC(=O)Nc1ccccc1[N+](=O)[O-]	-18%	?	-8	-17%	.	-3%
CCOC(=O)c1cccn1C1C(=O)N(Cc2ccc(C(F)(F)F)cc2)c2ccc(OC)cc21 (stereo unspecified)	.	.	-9	.	.	.
COc1ccc(S(=O)(=O)NCCc2sc3nc(-c4ccc(C)cc4)nn3c2C)cc1F	-20%	.	-74*	?	?	-26%[46.1 µM]
CCn1cc2nc(SCc3cc(C)ccc3C)n(Cc3ccc(C)cc3)c(=O)c2n1	-29%	.	18	-23%	?	?
O=C(Cc1ccc([N+](=O)[O-])cc1)c1ccccc1	16%	11%	4	-17%	-2%	?
CCCC[n+]1ccn(C2=C([O-])c3ccccc3C(=O)/C2=N\S(=O)(=O)c2ccccc2)c1	22µM*	?	?	?	?	?
SMILES	FMDV inh	Marburg entry inh	HCMV inh	VACV Venus inh	Vaccinia mCherry	LASV entry inh
Cc1ccc(OCCNC(=O)C(=O)NCc2ccco2)cc1	3%	?	-29	-11%	-6%	?
CC(C)(C)C(=O)Nc1cc2nn(-c3ccccc3)nc2cc1Cl	50µM*	0.41µM*	-88*	-7%	-10%	1.5µM*
COc1ccc(CN2C[C@@H](CO)O[C@@H](n3cnc4c(NCCCO)ncnc43)C2)cc1	-17%	.	3	-6%	-13%	.
COc1cccc(C(=O)Nc2cccc(C(=O)OCc3cc(=O)n4nc(C5CC5)sc4n3)c2)c1	?	.	6	-18%	-13%	0%[46.1 µM]
CCOc1ccc(-c2nonc2NC(=O)c2oc3ccc(Br)cc3c2C)cc1	-7%	-23%[46.1 µM]	-96*	-17%	-17%	?
O=C1c2cccc3cccc(c23)C(=O)N1CCN1CCN(CC(O)COc2ccc3ccccc3c2)CC1 (stereo unspecified)	?	?	-63*	-13%	-14%	?
COc1cc(CNc2ncnc3c2ncn3[C@H]2CN(Cc3ccc(-c4ccccc4)cc3)C[C@@H](CO)O2)cc(OC)c1OC	?	.	-66*	?	13µM*	.
CCOC(=O)N1CCN(S(=O)(=O)/C=C/c2ccccc2)CC1	-12%	?	-10	.	.	0%
CC(=O)Nc1ccc(CCNC(=O)c2ccc3ccccc3c2O)cc1	3%	?	-36	13%	i	1µM*
COc1ccc(O)c(CN2CC3CCC(CC3)C2)c1	-6%	-7%	2	-13%	-22%	4%
COc1cc(C(=O)c2ccc3c(c2)OCO3)cc(OC)c1OC	-6%	?	-83*	-15%	?	?
N/C(=N\OC(=O)c1ccc(Cl)cc1Cl)c1ccccc1	-71%	?	30	.	.	8.2µM*
c1ccc2c(-c3cncc4ccccc34)cncc2c1	-15%	13µM*	-30	-9%	-27%	?
NNC(=O)c1csc(-c2ccccc2)n1	24%	-4%	12	-9%	-9%	2%
COc1ccc(-c2csc(NC(=O)C3CCCCN3S(=O)(=O)c3ccccc3)n2)cc1 (stereo unspecified)	-63%	?	-68*	?	.	16µM*
CC(C)N(Cc1ccccc1)C(=O)CN1c2cccc3cccc(c23)S1(=O)=O	-30%	?	-10	-12%	-23%	-7%
COc1ccc(OC)c2c1C(=O)C(Cl)=C(Cl)C2=O	20µM*	.	-91*	.	.	.
O=C(c1ccccc1)C(c1ccccc1)[n+]1csc2ccccc21 (stereo unspecified)	.	.	.	-10%	-18%	.
Cc1ccc(-n2ncc3c(=O)[nH]c(SC(C)C)nc32)cc1	-20%	-10%	-96*	-13%	-18%	6%
O=C(c1cccnc1)C1CCCN(Cc2ccc3c(c2)CN(C(=O)c2cccc(Cl)c2)CCO3)C1 (stereo unspecified)	-27%	.	.	-16%	-14%	.
COc1nc(-c2ccncc2)nc2ccccc12	-18%	-29%	28	-10%	-17%	27%
